# From PMC5540273 (PLoS ONE, 2017)
# Tested on: NLK
# Conditions: concentration: 1 μM,replicates: in singlicate; n = 1
# 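Also: KINOMEscan kinase panel screen.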
row,Compound,%Inh [%]
1,COC(=O)Nc1nc2cc(Oc3ccc(NC(=O)Nc4cc(C(F)(F)F)ccc4Cl)cc3)ccc2[nH]1.Cl [GW697465],2
2,CS(=O)(=O)c1cccc(CNc2nc(Nc3ccc4c(c3)[C@@H]3C[C@@H]4CNC3=O)ncc2C(F)(F)F)c1,0
3,COc1cccc(C2=C(Nc3cccc(Cl)c3)C(=O)NC2=O)c1 [SB-341556],5
4,Cc1ccc2c(-c3ccnc(Nc4ccc(C(F)(F)F)cc4)n3)cnn2n1 [GW819776],24
5,CN1CCN(CCNc2nc3cc(Oc4ccc(NC(=O)Nc5cc(C(F)(F)F)ccc5F)cc4)ccc3[nH]2)CC1.Cl.Cl [GW768504],0
6,COc1cc2c(Nc3ccc(NC(=O)c4ccccc4)cc3)ncnc2cc1OCCCN1CCOCC1 [GSK301329],7
7,COc1cccc(OC)c1C(=O)Nc1cccc(-c2nn3ccccc3c2-c2ccnc(Nc3cccc(F)c3)n2)c1 [GSK361065],90
8,Cc1cccc(-c2nc(Nc3ccncc3)c3sccc3n2)n1 [GW869641],60
9,C[C@@H](Oc1cc(-n2cnc3cc(-c4cnn(C)c4)ccc32)sc1C(N)=O)c1ccccc1Cl [GSK580432],0
10,Cn1ccc2ncnc(Oc3ccc(NC(=O)Nc4cnn(C(C)(C)C)c4)c(Cl)c3)c21,38
11,Cn1ccc2ncnc(Oc3ccc(NC(=O)Nc4ccnc(C(F)(F)F)c4)c(Cl)c3)c21,14
12,C[C@@H](Oc1cc(-n2cnc3cc(-c4ccncc4)ccc32)sc1C(N)=O)c1ccccc1Cl [GSK479719],0
13,c1ccc(Oc2ccc(Nc3ccnc4ccc(-c5ccccn5)cc34)cc2)cc1 [GW407034],13
14,COC(=O)c1cccc(NC(=O)NC2CCN(c3ccnc(NCc4ccc(F)cc4)n3)CC2)c1 [GSK1379860],0
15,COc1cccc(CNC(=O)NC2CCN(c3ccnc(Nc4cc(OC)c(OC)c(OC)c4)n3)C2)c1 (stereo not shown) [GSK1379765],0
16,Cn1ccc2ncnc(Oc3ccc(NC(=O)Nc4cccc(C(F)(F)F)c4)c(Cl)c3)c21,25
17,O=C(NCC1CC1)c1ccc(-c2cc(C(=O)NC3CC3)ccc2F)cc1 [GW810445],10

row,Compound,%Inh [%]
1,O=c1[nH]cc(-c2ccc(O)cc2)c2sc(-c3ccncc3)cc12 [GSK1033723],11
2,Cn1ccc2ncnc(Oc3ccc(NC(=O)Nc4cncc(C(F)(F)F)c4)c(Cl)c3)c21,9
3,Cc1ccc(Nc2ccnc(Nc3ccc4c(c3)CS(=O)(=O)C4)n2)cc1O.Cl [GW579362],97.5
4,N#Cc1cccc(C(=O)NC2CCN(c3ccnc(Nc4ccc(F)cc4)n3)C2)c1 (stereo not shown) [GSK1379708],0
5,C[C@@H]1CNc2c(sc3ccc4nc(-c5ccc(O)cc5)ccc4c23)C(=O)N1,8
6,C[C@@H]1CNc2c(sc3ccc4nc(-c5ccncc5)ccc4c23)C(=O)N1,0
7,Cl.Nc1n[nH]c2cc(-c3ccccn3)ccc12 [GSK2189892],0
8,CCNCC(Cc1ccccc1)NC(=O)c1cc(Br)c(-c2ccnc3[nH]ccc23)s1.Cl.Cl (stereo not shown) [GSK1383280],0
9,CN(c1ccc2c(c1)nc(NCc1ccc(F)cc1)n2C)c1ccnc(Nc2ccc(CS(C)(=O)=O)cc2)n1.Cl [GW813244],0
10,COc1cc2ncn(-c3cc(OCC4CCCCC4)c(C(N)=O)s3)c2cc1OC [GSK204559],0
11,O=C(Nc1ccc(Oc2ccc3nc(NC(=O)C4CC4)cn3n2)c(F)c1)c1cccn(-c2ccccc2)c1=O,0
12,Cl.Cl.NC[C@H](CC1CCCCC1)NC(=O)c1ccc(-c2ccnc3[nH]ccc23)s1 [GSK1581428],12
13,CSc1nccc(-c2c(-c3ccc(F)cc3)ncn2CCCN2CCOCC2)n1.Cl [SB-217146],0
14,CCOC(=O)N1CCC(n2cnc(-c3ccc(F)cc3)c2-c2ccnc(N)n2)CC1 [SB-219952],92.7
15,CS(=O)(=O)Nc1ccc(-c2ccnc3[nH]ccc23)cc1 [GSK993273],30
16,O=C(Nc1cccc(C(F)(F)F)c1)c1cccc(Oc2ccc3nccn3n2)c1,0
17,O=C(NOCC1CC1)c1cc(Br)c(F)c(F)c1Nc1ccc(I)cc1Cl,0
